Common to all, as to assay: DAPPL (digital affinity profiling via proximity ligation, sequencing); 10 mM Tris-HCl pH 7.5, 50 mM NaCl, 1 mM DTT, 4% glycerol, room temperature, 30 min; GST-TFs on glutathione beads, 16-mer random dsDNA library, 0.1% formaldehyde crosslink after washing; high values mean tight binding
The target of one assay is T1, FEV (Homo sapiens, UniProt Q99581 1-238).
T1 sequence: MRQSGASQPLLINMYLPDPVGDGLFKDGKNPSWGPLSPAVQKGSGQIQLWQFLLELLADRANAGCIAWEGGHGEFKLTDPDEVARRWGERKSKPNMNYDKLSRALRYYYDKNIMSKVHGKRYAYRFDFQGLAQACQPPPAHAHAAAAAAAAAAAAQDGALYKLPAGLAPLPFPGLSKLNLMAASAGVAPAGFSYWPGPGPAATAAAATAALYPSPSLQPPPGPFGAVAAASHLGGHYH
To be noted: protein: recombinant; tags: N-terminal GST; dsDNA, one strand shown. An outline of the steps:
(§1)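 Pools were built from human transcription factors expressed in yeast as GST fusions, captured on glutathione beads and DNA-barcoded, along with a tag-only sample. Incubation with 200 nmole of a 16-mer random double-stranded DNA library lasted 30 min at room temperature in Tris/NaCl/DTT/glycerol buffer, and was followed by washing, 0.1% formaldehyde crosslinking, proximity ligation, PCR amplification and Illumina NextSeq500 sequencing. Binding signal is the quotient of each hexamer's read frequency for a factor and its frequency for the tag-only sample.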

In a further assay the target is ETV5 (Homo sapiens, UniProt P41161 1-510). To be noted: protein: recombinant; tags: N-terminal GST; dsDNA, one strand shown. The method in brief: as §1
The target in the next assay is HSF1 (Homo sapiens, UniProt Q00613 1-529). To be noted: protein: recombinant; tags: N-terminal GST; chain copies: 3; dsDNA, one strand shown. The method in brief: as §1
The next assay concerns the target T2, SPIC (Homo sapiens, UniProt Q8N5J4 1-248).
T2 sequence: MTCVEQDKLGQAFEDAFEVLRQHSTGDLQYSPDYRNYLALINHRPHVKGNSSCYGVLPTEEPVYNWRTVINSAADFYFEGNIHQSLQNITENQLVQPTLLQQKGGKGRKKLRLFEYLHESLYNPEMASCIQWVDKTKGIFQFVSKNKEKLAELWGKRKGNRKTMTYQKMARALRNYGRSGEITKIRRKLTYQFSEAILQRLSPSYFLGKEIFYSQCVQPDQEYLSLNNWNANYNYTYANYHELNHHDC
To be noted: protein: recombinant; tags: N-terminal GST; dsDNA, one strand shown. The method in brief: as §1

The next assay addresses ELF4 (Homo sapiens, UniProt Q99607 1-663). To be noted: protein: recombinant; tags: N-terminal GST; dsDNA, one strand shown. An outline of the steps: as §1
The target of another assay is T3, ELK4 (Homo sapiens, UniProt P28324-2 1-405).
T3 sequence: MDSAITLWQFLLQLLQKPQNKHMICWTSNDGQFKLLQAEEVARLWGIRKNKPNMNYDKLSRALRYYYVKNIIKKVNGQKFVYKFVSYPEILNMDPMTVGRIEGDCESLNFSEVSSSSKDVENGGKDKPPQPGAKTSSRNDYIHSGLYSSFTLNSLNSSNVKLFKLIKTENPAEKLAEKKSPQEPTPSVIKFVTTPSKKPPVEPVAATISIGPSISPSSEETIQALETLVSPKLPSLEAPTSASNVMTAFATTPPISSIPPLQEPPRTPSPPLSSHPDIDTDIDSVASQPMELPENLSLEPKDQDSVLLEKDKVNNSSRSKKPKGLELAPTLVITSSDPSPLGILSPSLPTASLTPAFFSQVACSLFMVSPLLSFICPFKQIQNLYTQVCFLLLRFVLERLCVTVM
To be noted: protein: recombinant; tags: N-terminal GST; dsDNA, one strand shown. The method in brief: as §1

The next assay deals with T4, ETV2 (Homo sapiens, UniProt O00321 1-342).
T4 sequence: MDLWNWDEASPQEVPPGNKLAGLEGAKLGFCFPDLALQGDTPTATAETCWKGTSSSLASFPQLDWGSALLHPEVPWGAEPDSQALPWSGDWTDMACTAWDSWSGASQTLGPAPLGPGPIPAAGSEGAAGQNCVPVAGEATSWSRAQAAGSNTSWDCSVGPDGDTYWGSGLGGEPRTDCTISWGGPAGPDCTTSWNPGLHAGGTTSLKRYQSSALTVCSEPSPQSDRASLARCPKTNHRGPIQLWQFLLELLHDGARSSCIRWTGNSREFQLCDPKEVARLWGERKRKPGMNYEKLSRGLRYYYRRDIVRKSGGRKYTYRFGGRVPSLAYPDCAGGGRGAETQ
To be noted: protein: recombinant; tags: N-terminal GST; dsDNA, one strand shown. An outline of the steps: as §1

A further assay concerns the target T5, ELF3 (Homo sapiens, UniProt P78545 1-371).
T5 sequence: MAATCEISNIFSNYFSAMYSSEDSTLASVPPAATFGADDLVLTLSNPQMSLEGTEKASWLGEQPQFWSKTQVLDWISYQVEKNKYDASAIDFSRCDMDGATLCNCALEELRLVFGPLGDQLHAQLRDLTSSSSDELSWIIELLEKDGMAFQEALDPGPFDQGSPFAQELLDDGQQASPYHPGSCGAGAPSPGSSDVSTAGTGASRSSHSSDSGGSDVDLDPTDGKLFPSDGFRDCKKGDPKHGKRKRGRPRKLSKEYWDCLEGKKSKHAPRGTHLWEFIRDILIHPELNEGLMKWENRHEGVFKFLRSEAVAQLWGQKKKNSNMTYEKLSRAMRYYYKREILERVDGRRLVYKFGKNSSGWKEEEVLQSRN
The note with it: protein: recombinant; tags: N-terminal GST; dsDNA, one strand shown. The method in brief:
as §1

In another assay the target is CRX (Homo sapiens, UniProt O43186 1-299). To be noted: protein: recombinant; tags: N-terminal GST; dsDNA, one strand shown. The method in brief: as §1
A further assay has as its target ETV1 (Homo sapiens, UniProt P50549 1-477). To be noted: protein: recombinant; tags: N-terminal GST; dsDNA, one strand shown. An outline of the steps:
as §1

A further assay deals with T6, ERF (Homo sapiens, UniProt P50548 1-548).
T6 sequence: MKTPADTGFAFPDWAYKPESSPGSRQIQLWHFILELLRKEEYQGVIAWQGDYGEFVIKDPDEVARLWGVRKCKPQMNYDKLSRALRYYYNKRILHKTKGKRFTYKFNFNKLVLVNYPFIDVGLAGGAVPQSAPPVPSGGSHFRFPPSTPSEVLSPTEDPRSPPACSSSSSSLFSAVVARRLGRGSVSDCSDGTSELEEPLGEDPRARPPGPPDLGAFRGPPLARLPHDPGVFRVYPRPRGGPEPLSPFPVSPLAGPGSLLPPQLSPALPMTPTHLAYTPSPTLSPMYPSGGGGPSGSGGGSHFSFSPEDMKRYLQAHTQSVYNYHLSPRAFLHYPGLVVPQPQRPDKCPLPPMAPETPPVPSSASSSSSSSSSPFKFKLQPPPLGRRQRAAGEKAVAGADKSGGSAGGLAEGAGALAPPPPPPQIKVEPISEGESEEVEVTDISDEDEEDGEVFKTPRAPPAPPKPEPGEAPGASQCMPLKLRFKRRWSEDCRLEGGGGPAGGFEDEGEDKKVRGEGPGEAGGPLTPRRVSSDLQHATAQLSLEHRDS
To be noted: protein: recombinant; tags: N-terminal GST; dsDNA, one strand shown. The method in brief: as §1

In the next assay the target is T7, ETV3L (Homo sapiens, UniProt Q6ZN32 1-361).
T7 sequence: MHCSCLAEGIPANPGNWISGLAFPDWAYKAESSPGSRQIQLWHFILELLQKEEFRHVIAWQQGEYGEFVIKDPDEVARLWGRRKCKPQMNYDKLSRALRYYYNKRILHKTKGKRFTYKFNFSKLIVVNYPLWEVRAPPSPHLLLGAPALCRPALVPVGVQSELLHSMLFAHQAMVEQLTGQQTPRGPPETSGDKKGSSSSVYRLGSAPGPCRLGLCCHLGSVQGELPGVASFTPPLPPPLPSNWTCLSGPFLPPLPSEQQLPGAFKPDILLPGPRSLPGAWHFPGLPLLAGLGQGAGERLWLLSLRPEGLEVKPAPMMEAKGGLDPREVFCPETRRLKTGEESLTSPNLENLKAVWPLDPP
To be noted: protein: recombinant; tags: N-terminal GST; dsDNA, one strand shown. The method in brief:
as §1

The next assay concerns the target T8, ETS2 (Homo sapiens, UniProt P15036 1-469).
T8 sequence: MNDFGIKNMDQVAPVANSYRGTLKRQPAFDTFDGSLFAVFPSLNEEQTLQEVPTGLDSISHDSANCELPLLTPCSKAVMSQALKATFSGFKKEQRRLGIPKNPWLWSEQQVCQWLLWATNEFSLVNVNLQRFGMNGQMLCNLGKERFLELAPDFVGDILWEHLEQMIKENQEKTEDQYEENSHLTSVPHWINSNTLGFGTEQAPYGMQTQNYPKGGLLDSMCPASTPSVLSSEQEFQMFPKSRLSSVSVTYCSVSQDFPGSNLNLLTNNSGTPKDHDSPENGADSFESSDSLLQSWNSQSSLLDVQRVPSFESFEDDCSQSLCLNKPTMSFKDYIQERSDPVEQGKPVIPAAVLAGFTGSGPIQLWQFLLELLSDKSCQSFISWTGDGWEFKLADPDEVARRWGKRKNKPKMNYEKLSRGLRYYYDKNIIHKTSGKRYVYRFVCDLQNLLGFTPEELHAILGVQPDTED
To be noted: protein: recombinant; tags: N-terminal GST; dsDNA, one strand shown. The method in brief:
as §1

The target of the next assay is T9, SPDEF (Homo sapiens, UniProt O95238 1-335).
T9 sequence: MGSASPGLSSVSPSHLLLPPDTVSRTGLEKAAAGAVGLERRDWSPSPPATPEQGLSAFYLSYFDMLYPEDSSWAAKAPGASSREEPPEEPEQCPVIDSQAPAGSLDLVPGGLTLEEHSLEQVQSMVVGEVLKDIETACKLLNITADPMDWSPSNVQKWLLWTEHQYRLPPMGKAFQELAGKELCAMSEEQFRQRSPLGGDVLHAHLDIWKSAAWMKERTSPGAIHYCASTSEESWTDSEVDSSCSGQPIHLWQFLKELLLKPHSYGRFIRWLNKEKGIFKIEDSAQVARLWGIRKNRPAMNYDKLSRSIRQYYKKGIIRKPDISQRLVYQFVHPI
The note with it: protein: recombinant; tags: N-terminal GST; dsDNA, one strand shown. The method in brief: as §1

For the next assay, the target named is T10, ETV7 (Homo sapiens, UniProt Q9Y603 1-341).
T10 sequence: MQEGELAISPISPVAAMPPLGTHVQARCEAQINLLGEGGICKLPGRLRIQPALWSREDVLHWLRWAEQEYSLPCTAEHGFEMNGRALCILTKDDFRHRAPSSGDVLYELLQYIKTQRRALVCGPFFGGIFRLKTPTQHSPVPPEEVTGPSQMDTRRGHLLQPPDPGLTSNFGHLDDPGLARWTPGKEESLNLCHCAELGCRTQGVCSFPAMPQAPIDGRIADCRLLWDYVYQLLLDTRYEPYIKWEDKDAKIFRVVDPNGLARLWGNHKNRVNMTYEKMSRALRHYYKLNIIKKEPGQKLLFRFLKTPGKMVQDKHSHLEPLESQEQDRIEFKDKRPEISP
The note with it: protein: recombinant; tags: N-terminal GST; dsDNA, one strand shown. An outline of the steps: as §1

The target in a further assay is T11, ELF5 (Homo sapiens, UniProt Q9UKW6-2 1-255).
T11 sequence: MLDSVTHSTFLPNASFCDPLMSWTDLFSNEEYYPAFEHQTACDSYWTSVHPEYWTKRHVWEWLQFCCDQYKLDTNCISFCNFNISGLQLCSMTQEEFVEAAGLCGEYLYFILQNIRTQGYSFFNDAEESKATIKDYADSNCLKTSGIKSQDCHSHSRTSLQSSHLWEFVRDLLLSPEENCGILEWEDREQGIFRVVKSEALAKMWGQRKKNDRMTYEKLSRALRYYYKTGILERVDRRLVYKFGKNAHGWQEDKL
To be noted: protein: recombinant; tags: N-terminal GST; dsDNA, one strand shown. The method in brief: as §1

The target in another assay is T12, ETV3 (Homo sapiens, UniProt P41162-2 1-143).
T12 sequence: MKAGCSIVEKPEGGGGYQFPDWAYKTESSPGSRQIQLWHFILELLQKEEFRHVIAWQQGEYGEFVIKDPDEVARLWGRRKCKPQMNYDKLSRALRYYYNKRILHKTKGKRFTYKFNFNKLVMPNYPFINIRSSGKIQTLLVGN
To be noted: protein: recombinant; tags: N-terminal GST; dsDNA, one strand shown. An outline of the steps: as §1

A further assay has as its target ETV6 (Homo sapiens, UniProt P41212 1-452). The note with it: protein: recombinant; tags: N-terminal GST; dsDNA, one strand shown. The method in brief: as §1

Sequence of HSF1 (Q00613 whole entry): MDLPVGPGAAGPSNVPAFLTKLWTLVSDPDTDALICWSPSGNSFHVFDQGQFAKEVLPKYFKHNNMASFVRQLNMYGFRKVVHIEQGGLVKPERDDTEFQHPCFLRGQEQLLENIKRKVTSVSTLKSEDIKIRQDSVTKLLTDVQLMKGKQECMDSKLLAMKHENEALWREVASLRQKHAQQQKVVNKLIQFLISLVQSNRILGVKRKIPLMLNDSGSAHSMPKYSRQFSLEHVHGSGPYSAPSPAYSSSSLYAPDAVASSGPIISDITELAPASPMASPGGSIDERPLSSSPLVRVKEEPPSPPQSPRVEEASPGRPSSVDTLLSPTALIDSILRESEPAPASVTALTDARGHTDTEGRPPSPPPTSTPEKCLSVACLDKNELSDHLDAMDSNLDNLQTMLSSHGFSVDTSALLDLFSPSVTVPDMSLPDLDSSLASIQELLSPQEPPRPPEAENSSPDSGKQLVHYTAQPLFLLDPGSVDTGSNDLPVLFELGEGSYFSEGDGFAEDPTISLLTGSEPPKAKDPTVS
Sequence of ETV5 (P41161 whole entry): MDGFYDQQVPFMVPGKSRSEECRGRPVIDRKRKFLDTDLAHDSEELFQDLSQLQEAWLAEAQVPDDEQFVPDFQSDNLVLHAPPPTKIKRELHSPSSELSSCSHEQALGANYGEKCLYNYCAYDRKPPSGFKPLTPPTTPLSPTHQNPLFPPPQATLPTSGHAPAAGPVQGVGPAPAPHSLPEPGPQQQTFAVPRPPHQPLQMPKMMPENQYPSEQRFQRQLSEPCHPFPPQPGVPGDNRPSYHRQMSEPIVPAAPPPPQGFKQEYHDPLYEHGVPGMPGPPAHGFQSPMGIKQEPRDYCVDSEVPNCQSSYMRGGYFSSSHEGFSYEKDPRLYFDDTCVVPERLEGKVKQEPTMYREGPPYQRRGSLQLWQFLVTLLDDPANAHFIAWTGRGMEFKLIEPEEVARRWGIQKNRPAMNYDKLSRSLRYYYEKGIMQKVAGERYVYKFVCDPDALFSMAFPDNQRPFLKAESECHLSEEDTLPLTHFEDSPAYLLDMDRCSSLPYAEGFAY
Sequence of ETV1 (P50549 whole entry): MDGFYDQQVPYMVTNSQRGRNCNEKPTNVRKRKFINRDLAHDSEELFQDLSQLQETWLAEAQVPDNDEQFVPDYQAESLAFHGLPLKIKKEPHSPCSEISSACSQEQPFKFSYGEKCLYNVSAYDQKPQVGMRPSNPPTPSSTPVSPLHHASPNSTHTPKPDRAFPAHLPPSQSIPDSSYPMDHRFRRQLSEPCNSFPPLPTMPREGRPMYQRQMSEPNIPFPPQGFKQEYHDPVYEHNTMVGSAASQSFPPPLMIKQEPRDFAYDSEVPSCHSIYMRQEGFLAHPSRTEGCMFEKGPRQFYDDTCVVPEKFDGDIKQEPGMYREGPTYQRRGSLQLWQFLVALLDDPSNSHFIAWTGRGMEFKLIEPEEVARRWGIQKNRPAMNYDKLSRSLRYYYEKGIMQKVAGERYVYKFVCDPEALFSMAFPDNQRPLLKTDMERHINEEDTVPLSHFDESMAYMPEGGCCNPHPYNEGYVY
Sequence of ETV6 (P41212 whole entry): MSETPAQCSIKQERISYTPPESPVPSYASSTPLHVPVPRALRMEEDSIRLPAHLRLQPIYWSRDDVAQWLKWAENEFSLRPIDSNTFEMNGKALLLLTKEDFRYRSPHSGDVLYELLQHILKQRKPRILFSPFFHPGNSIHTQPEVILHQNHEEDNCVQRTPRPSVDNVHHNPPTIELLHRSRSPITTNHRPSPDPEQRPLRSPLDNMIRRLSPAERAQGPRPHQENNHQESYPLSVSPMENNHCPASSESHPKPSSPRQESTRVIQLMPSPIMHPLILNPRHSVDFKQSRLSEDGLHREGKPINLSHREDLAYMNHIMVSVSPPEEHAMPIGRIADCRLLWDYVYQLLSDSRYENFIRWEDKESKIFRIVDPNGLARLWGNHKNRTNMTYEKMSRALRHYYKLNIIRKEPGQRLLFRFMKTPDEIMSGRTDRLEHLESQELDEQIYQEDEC
Sequence of ELF4 (Q99607 whole entry): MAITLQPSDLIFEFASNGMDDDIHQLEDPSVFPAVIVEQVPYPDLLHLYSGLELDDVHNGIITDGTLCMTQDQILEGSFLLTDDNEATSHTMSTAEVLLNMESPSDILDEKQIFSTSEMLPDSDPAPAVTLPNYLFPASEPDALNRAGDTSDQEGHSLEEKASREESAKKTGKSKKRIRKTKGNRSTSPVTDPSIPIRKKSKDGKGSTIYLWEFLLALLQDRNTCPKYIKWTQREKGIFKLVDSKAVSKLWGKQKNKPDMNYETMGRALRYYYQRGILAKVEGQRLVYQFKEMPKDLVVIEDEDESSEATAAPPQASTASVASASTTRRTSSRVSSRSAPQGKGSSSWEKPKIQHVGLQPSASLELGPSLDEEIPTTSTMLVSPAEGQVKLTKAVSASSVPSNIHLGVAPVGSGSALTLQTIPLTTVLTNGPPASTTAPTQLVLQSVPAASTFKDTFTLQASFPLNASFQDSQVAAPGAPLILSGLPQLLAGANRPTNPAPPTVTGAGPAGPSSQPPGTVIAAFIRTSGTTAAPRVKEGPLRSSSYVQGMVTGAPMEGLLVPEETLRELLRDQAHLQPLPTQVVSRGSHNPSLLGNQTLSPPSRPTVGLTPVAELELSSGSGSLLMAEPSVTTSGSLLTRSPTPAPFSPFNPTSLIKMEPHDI
Sequence of CRX (O43186 whole entry): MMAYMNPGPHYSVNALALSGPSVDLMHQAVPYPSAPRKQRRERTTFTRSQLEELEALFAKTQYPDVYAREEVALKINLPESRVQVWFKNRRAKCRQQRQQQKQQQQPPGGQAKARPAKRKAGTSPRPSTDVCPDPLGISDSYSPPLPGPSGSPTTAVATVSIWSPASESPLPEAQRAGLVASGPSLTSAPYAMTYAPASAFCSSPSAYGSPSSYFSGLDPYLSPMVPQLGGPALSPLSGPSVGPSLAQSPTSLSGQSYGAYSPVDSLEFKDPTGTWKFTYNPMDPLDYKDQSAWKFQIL

For the sequence TACCAA, the binding signal in the assay with FEV is 1.14 fold enrichment (6-mer frequency, TF over GST control); with ETV5, 1.13 fold enrichment (6-mer frequency, TF over GST control); with HSF1, 1.14 fold enrichment (6-mer frequency, TF over GST control); with SPIC, 1.01 fold enrichment (6-mer frequency, TF over GST control); with ELF4, 1.2 fold enrichment (6-mer frequency, TF over GST control); with ELK4, 1.23 fold enrichment (6-mer frequency, TF over GST control). Also, the binding signal with ETV2 was 1.09 fold enrichment (6-mer frequency, TF over GST control); with ELF3, 1.05 fold enrichment (6-mer frequency, TF over GST control); in the assay with CRX, 1.25 fold enrichment (6-mer frequency, TF over GST control); with ETV1, 1.11 fold enrichment (6-mer frequency, TF over GST control); with ERF, 1.14 fold enrichment (6-mer frequency, TF over GST control); with ETV3L, 1.08 fold enrichment (6-mer frequency, TF over GST control). Also, the binding signal in the assay with ETS2 is 1.18 fold enrichment (6-mer frequency, TF over GST control); with SPDEF it was 1.17 fold enrichment (6-mer frequency, TF over GST control); in the assay with ETV7, 1.13 fold enrichment (6-mer frequency, TF over GST control); in the assay with ELF5, 1.09 fold enrichment (6-mer frequency, TF over GST control); with ETV3 it was 1.13 fold enrichment (6-mer frequency, TF over GST control); in the assay with ETV6, 1.17 fold enrichment (6-mer frequency, TF over GST control).

The values are drawn from publication PMC7862700, “An all-to-all approach to the identification of sequence-specific readers for epigenetic DNA modifications on cytosine”.
